Out of some 23,000 compounds screened, about 30 (0.1%) showed an effect of 50% or more. Many of the other results were omitted from the sample, so strong results are more common in it than they were. Results with a measured potency or affinity are listed apart.
Tested on: Pseudomonas aeruginosa
Conditions: Concentration 32 ug.mL-1; ASSAY_TEST Inhibition of Bacterial Growth; detection method Absorption (OD600); MEDIA CAMHB; plate type 384well; NBS; CORNING #3640; time 18 hr

Compared with `N=C(Nc1ccccc1)c1cscn1`, `N=C(Nc1ccccc1Cl)c1cscn1` is higher in Inhibition: 1.73% for the first, 77.11% for the second.

For `CCc1ccc(Nc2nc(N)c(-c3nc4ccccc4c(=O)n3-c3ccccc3)s2)cc1`, the Inhibition was 12.66%.

Source: ChEMBL document CHEMBL4513154, “CO-ADD screening of Jain University (India) compounds”
